# Measurements taken from paper PMC11006913.
# Changes are numbered by the printed parent chain.
# Key:
# Experiment in all cases: PBM; 200 nM protein, PBS
# Conditions in all cases: dsDNA, one strand shown
# NKX2-4 [1] = molecular target: T1, NKX2-4 (Homo sapiens, UniProt Q9H2Z4 175-261, P217L)
# T1 sequence: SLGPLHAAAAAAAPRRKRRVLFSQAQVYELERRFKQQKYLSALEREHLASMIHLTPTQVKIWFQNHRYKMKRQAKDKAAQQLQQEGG
# NKX2-4 [2] = molecular target: T2, NKX2-4 (Homo sapiens, UniProt Q9H2Z4 175-261, T231S)
# T2 sequence: T1 sequence with L43P, T57S
# PAX4 [3] = molecular target: T3, PAX4 (Homo sapiens, UniProt O43316 9-242, R200K)
# T3 sequence: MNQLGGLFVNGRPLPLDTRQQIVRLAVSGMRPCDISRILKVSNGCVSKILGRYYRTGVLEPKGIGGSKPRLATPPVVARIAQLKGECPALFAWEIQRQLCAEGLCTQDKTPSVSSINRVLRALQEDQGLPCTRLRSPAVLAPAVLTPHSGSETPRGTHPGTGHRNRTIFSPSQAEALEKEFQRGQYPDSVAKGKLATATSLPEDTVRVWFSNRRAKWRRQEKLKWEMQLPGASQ
# PAX4 [4] = molecular target: T4, PAX4 (Homo sapiens, UniProt O43316 9-242)
# T4 sequence: T3 sequence with K192R
# NKX2-4 [5] = molecular target: T5, NKX2-4 (Homo sapiens, UniProt Q9H2Z4 175-261)
# T5 sequence: T1 sequence with L43P
# HOXB6 [6] = molecular target: HOXB6 (Homo sapiens, UniProt P17509 132-218, K202E)
# HOXA2 [7] = molecular target: HOXA2 (Homo sapiens, UniProt O43364 129-215, R185T)
# ALX3 [8] = molecular target: ALX3 (Homo sapiens, UniProt O95076 139-225, N203Q)
# PAX4 [9] = molecular target: T6, PAX4 (Homo sapiens, UniProt O43316 9-242, R200Q)
# T6 sequence: T3 sequence with K192Q
# HOXA2 [10] = molecular target: HOXA2 (Homo sapiens, UniProt O43364 129-215, R185K)
# PAX4 [11] = molecular target: T7, PAX4 (Homo sapiens, UniProt O43316 9-242, F177V)
# T7 sequence: T3 sequence with F169V, K192R
# ALX3 [12] = molecular target: ALX3 (Homo sapiens, UniProt O95076 139-225)
# NKX2-4 [13] = molecular target: T8, NKX2-4 (Homo sapiens, UniProt Q9H2Z4 175-261, R246Q)
# T8 sequence: T1 sequence with L43P, R72Q
# PAX4 [14] = molecular target: T9, PAX4 (Homo sapiens, UniProt O43316 9-242, F177Y)
# T9 sequence: T3 sequence with F169Y, K192R
# PROP1 [15] = molecular target: PROP1 (Homo sapiens, UniProt O75360 56-141)
# PROP1 [16] = molecular target: PROP1 (Homo sapiens, UniProt O75360 56-141, R99H)
# ALX3 [17] = molecular target: ALX3 (Homo sapiens, UniProt O95076 139-225, L168Q)
# ALX3 [18] = molecular target: ALX3 (Homo sapiens, UniProt O95076 139-225, L168V)
# PROP1 [19] = molecular target: PROP1 (Homo sapiens, UniProt O75360 56-141, F88S)
# PAX4 [20] = molecular target: T10, PAX4 (Homo sapiens, UniProt O43316 9-242, R227W)
# T10 sequence: T3 sequence with K192R, R219W
# HOXA2 [21] = molecular target: HOXA2 (Homo sapiens, UniProt O43364 129-215, Y150S)
# ALX3 [22] = molecular target: ALX3 (Homo sapiens, UniProt O95076 139-225, N203S)
# HOXA2 [23] = molecular target: HOXA2 (Homo sapiens, UniProt O43364 129-215)
# HOXB6 [24] = molecular target: HOXB6 (Homo sapiens, UniProt P17509 132-218)
# HOXD13 [25] = molecular target: HOXD13 (Homo sapiens, UniProt P35453 263-343, T313R)
# HOXD13 [26] = molecular target: HOXD13 (Homo sapiens, UniProt P35453 263-343)
# HOXD13 [27] = molecular target: HOXD13 (Homo sapiens, UniProt P35453 263-343, T313A)
# MSX2 [28] = molecular target: MSX2 (Homo sapiens, UniProt P35548 130-214, R199I)
# ALX1 [29] = molecular target: ALX1 (Homo sapiens, UniProt Q15699 118-204, L144V)
# ALX1 [30] = molecular target: ALX1 (Homo sapiens, UniProt Q15699 118-204, L144R)
# MSX2 [31] = molecular target: MSX2 (Homo sapiens, UniProt P35548 130-214)
# MSX2 [32] = molecular target: MSX2 (Homo sapiens, UniProt P35548 130-214, F161Y)
# ALX1 [33] = molecular target: ALX1 (Homo sapiens, UniProt Q15699 118-204)
# Sequence of ALX1 (Homo sapiens, UniProt Q15699 118-204) (Q15699 118-204): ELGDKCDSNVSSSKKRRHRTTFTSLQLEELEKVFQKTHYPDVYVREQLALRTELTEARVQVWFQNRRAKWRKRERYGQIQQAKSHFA
# Sequence of MSX2 (Homo sapiens, UniProt P35548 130-214, R199I) (P35548 130-214 R199I): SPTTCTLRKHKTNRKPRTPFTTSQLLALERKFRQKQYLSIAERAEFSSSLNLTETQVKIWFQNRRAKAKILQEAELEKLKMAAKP
# Sequence of PROP1 (Homo sapiens, UniProt O75360 56-141, R99H) (O75360 56-141 R99H): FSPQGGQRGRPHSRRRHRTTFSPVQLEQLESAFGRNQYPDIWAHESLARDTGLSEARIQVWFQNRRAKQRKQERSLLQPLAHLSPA
# Sequence of HOXA2 (Homo sapiens, UniProt O43364 129-215, Y150S) (O43364 129-215 Y150S): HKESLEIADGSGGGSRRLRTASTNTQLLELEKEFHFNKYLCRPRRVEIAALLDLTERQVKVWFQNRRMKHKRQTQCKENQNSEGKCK
# Sequence of HOXA2 (Homo sapiens, UniProt O43364 129-215) (O43364 129-215): as the sequence (O43364 129-215 Y150S) above, with S22Y counted along it
# Sequence of HOXD13 (Homo sapiens, UniProt P35453 263-343, T313R) (P35453 263-343 T313R): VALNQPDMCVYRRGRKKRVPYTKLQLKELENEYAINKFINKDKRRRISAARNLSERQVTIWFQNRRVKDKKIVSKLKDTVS
# Sequence of ALX3 (Homo sapiens, UniProt O95076 139-225, L168Q) (O95076 139-225 L168Q): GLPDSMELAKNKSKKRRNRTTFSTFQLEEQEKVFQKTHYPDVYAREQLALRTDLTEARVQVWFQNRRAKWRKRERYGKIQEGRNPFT
# Sequence of MSX2 (Homo sapiens, UniProt P35548 130-214) (P35548 130-214): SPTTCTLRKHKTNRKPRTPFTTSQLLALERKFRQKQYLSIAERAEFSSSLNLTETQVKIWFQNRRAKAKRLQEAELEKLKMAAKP
# Sequence of HOXD13 (Homo sapiens, UniProt P35453 263-343) (P35453 263-343): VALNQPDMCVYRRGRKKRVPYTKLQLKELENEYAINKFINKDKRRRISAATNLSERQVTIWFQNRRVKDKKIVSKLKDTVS
# Sequence of ALX1 (Homo sapiens, UniProt Q15699 118-204, L144R) (Q15699 118-204 L144R): as the sequence (Q15699 118-204) above, with L27R counted along it
# Sequence of PROP1 (Homo sapiens, UniProt O75360 56-141, F88S) (O75360 56-141 F88S): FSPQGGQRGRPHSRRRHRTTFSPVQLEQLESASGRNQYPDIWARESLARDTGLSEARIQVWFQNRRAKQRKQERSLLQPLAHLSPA
# Sequence of HOXA2 (Homo sapiens, UniProt O43364 129-215, R185K) (O43364 129-215 R185K): as the sequence (O43364 129-215 Y150S) above, with S22Y, R57K counted along it
# Sequence of HOXA2 (Homo sapiens, UniProt O43364 129-215, R185T) (O43364 129-215 R185T): as the sequence (O43364 129-215 Y150S) above, with S22Y, R57T counted along it
# Sequence of ALX3 (Homo sapiens, UniProt O95076 139-225, L168V) (O95076 139-225 L168V): as the sequence (O95076 139-225 L168Q) above, with Q30V counted along it
# Sequence of ALX3 (Homo sapiens, UniProt O95076 139-225, N203S) (O95076 139-225 N203S): as the sequence (O95076 139-225 L168Q) above, with Q30L, N65S counted along it
# Sequence of ALX3 (Homo sapiens, UniProt O95076 139-225) (O95076 139-225): as the sequence (O95076 139-225 L168Q) above, with Q30L counted along it
# Sequence of MSX2 (Homo sapiens, UniProt P35548 130-214, F161Y) (P35548 130-214 F161Y): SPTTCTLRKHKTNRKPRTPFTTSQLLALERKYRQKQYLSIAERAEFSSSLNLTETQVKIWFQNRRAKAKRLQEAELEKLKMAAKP
# Sequence of HOXB6 (Homo sapiens, UniProt P17509 132-218, K202E) (P17509 132-218 K202E): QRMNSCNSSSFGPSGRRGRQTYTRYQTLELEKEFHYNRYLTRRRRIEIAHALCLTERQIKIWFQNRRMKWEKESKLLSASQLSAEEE
# Sequence of HOXD13 (Homo sapiens, UniProt P35453 263-343, T313A) (P35453 263-343 T313A): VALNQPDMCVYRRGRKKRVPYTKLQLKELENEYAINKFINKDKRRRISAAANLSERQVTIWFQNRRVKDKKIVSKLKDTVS
# Sequence of PROP1 (Homo sapiens, UniProt O75360 56-141) (O75360 56-141): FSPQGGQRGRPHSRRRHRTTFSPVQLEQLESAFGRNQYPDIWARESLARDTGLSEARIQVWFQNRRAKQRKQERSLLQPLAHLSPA
# Sequence of HOXB6 (Homo sapiens, UniProt P17509 132-218) (P17509 132-218): as the sequence (P17509 132-218 K202E) above, with E71K counted along it
# Sequence of ALX1 (Homo sapiens, UniProt Q15699 118-204, L144V) (Q15699 118-204 L144V): as the sequence (Q15699 118-204) above, with L27V counted along it
# Sequence of ALX3 (Homo sapiens, UniProt O95076 139-225, N203Q) (O95076 139-225 N203Q): as the sequence (O95076 139-225 L168Q) above, with Q30L, N65Q counted along it
sequence,measurement,setting,value
CCCGGGCC,binding signal,NKX2-4 [1],"9.16 upbm affinity estimate (log intensity, higher = more binding, comparable within an allelic series)"
same,binding signal,NKX2-4 [2],"8.94 upbm affinity estimate (log intensity, higher = more binding, comparable within an allelic series)"
same,binding signal,PAX4 [3],"9.02 upbm affinity estimate (log intensity, higher = more binding, comparable within an allelic series)"
same,binding signal,PAX4 [4],"9.01 upbm affinity estimate (log intensity, higher = more binding, comparable within an allelic series)"
same,binding signal,NKX2-4 [5],"9.18 upbm affinity estimate (log intensity, higher = more binding, comparable within an allelic series)"
same,binding signal,HOXB6 [6],"8.77 upbm affinity estimate (log intensity, higher = more binding, comparable within an allelic series)"
same,binding signal,HOXA2 [7],"7.21 upbm affinity estimate (log intensity, higher = more binding, comparable within an allelic series)"
same,binding signal,ALX3 [8],"7.64 upbm affinity estimate (log intensity, higher = more binding, comparable within an allelic series)"
same,binding signal,PAX4 [9],"9.07 upbm affinity estimate (log intensity, higher = more binding, comparable within an allelic series)"
same,binding signal,HOXA2 [10],"10.1 upbm affinity estimate (log intensity, higher = more binding, comparable within an allelic series)"
same,binding signal,PAX4 [11],"8.94 upbm affinity estimate (log intensity, higher = more binding, comparable within an allelic series)"
same,binding signal,ALX3 [12],"7.66 upbm affinity estimate (log intensity, higher = more binding, comparable within an allelic series)"
same,binding signal,NKX2-4 [13],"9.15 upbm affinity estimate (log intensity, higher = more binding, comparable within an allelic series)"
same,binding signal,PAX4 [14],"8.97 upbm affinity estimate (log intensity, higher = more binding, comparable within an allelic series)"
same,binding signal,PROP1 [15],"6.58 upbm affinity estimate (log intensity, higher = more binding, comparable within an allelic series)"
same,binding signal,PROP1 [16],"6.56 upbm affinity estimate (log intensity, higher = more binding, comparable within an allelic series)"
same,binding signal,ALX3 [17],"7.63 upbm affinity estimate (log intensity, higher = more binding, comparable within an allelic series)"
same,binding signal,ALX3 [18],"7.64 upbm affinity estimate (log intensity, higher = more binding, comparable within an allelic series)"
same,binding signal,PROP1 [19],"6.14 upbm affinity estimate (log intensity, higher = more binding, comparable within an allelic series)"
same,binding signal,PAX4 [20],"9.08 upbm affinity estimate (log intensity, higher = more binding, comparable within an allelic series)"
same,binding signal,HOXA2 [21],"10.2 upbm affinity estimate (log intensity, higher = more binding, comparable within an allelic series)"
same,binding signal,ALX3 [22],"7.61 upbm affinity estimate (log intensity, higher = more binding, comparable within an allelic series)"
same,binding signal,HOXA2 [23],"7.08 upbm affinity estimate (log intensity, higher = more binding, comparable within an allelic series)"
same,binding signal,HOXB6 [24],"8.77 upbm affinity estimate (log intensity, higher = more binding, comparable within an allelic series)"
CGCCGCAG,binding signal,NKX2-4 [1],"9.48 upbm affinity estimate (log intensity, higher = more binding, comparable within an allelic series)"
same,binding signal,NKX2-4 [2],"9.2 upbm affinity estimate (log intensity, higher = more binding, comparable within an allelic series)"
same,binding signal,NKX2-4 [5],"9.51 upbm affinity estimate (log intensity, higher = more binding, comparable within an allelic series)"
same,binding signal,HOXD13 [25],"9.57 upbm affinity estimate (log intensity, higher = more binding, comparable within an allelic series)"
same,binding signal,HOXD13 [26],"9.58 upbm affinity estimate (log intensity, higher = more binding, comparable within an allelic series)"
same,binding signal,NKX2-4 [13],"9.58 upbm affinity estimate (log intensity, higher = more binding, comparable within an allelic series)"
same,binding signal,HOXD13 [27],"9.63 upbm affinity estimate (log intensity, higher = more binding, comparable within an allelic series)"
GATGAGGA,binding signal,NKX2-4 [1],"11.4 upbm affinity estimate (log intensity, higher = more binding, comparable within an allelic series)"
same,binding signal,NKX2-4 [2],"11.6 upbm affinity estimate (log intensity, higher = more binding, comparable within an allelic series)"
same,binding signal,NKX2-4 [5],"11.3 upbm affinity estimate (log intensity, higher = more binding, comparable within an allelic series)"
CAAGAGGA,binding signal,NKX2-4 [1],"12 upbm affinity estimate (log intensity, higher = more binding, comparable within an allelic series)"
same,binding signal,NKX2-4 [2],"12.3 upbm affinity estimate (log intensity, higher = more binding, comparable within an allelic series)"
same,binding signal,NKX2-4 [5],"12 upbm affinity estimate (log intensity, higher = more binding, comparable within an allelic series)"
same,binding signal,NKX2-4 [13],"12.4 upbm affinity estimate (log intensity, higher = more binding, comparable within an allelic series)"
ACCCCTGG,binding signal,NKX2-4 [1],"9.8 upbm affinity estimate (log intensity, higher = more binding, comparable within an allelic series)"
same,binding signal,NKX2-4 [2],"9.68 upbm affinity estimate (log intensity, higher = more binding, comparable within an allelic series)"
same,binding signal,NKX2-4 [5],"9.75 upbm affinity estimate (log intensity, higher = more binding, comparable within an allelic series)"
same,binding signal,MSX2 [28],"9.54 upbm affinity estimate (log intensity, higher = more binding, comparable within an allelic series)"
same,binding signal,ALX1 [29],"6.31 upbm affinity estimate (log intensity, higher = more binding, comparable within an allelic series)"
same,binding signal,ALX1 [30],"6.38 upbm affinity estimate (log intensity, higher = more binding, comparable within an allelic series)"
same,binding signal,MSX2 [31],"9.55 upbm affinity estimate (log intensity, higher = more binding, comparable within an allelic series)"
same,binding signal,NKX2-4 [13],"9.71 upbm affinity estimate (log intensity, higher = more binding, comparable within an allelic series)"
same,binding signal,MSX2 [32],"9.58 upbm affinity estimate (log intensity, higher = more binding, comparable within an allelic series)"
same,binding signal,ALX1 [33],"6.28 upbm affinity estimate (log intensity, higher = more binding, comparable within an allelic series)"
GCACTACA,binding signal,NKX2-4 [1],"11.7 upbm affinity estimate (log intensity, higher = more binding, comparable within an allelic series)"
same,binding signal,NKX2-4 [2],"11.7 upbm affinity estimate (log intensity, higher = more binding, comparable within an allelic series)"
same,binding signal,NKX2-4 [5],"11.6 upbm affinity estimate (log intensity, higher = more binding, comparable within an allelic series)"
same,binding signal,NKX2-4 [13],"11.9 upbm affinity estimate (log intensity, higher = more binding, comparable within an allelic series)"
GATCGGCC,binding signal,NKX2-4 [1],"9.8 upbm affinity estimate (log intensity, higher = more binding, comparable within an allelic series)"
same,binding signal,NKX2-4 [2],"9.89 upbm affinity estimate (log intensity, higher = more binding, comparable within an allelic series)"
same,binding signal,NKX2-4 [5],"9.87 upbm affinity estimate (log intensity, higher = more binding, comparable within an allelic series)"
same,binding signal,NKX2-4 [13],"9.9 upbm affinity estimate (log intensity, higher = more binding, comparable within an allelic series)"
CCGCTAGG,binding signal,NKX2-4 [1],"9.61 upbm affinity estimate (log intensity, higher = more binding, comparable within an allelic series)"
same,binding signal,NKX2-4 [2],"9.55 upbm affinity estimate (log intensity, higher = more binding, comparable within an allelic series)"
same,binding signal,NKX2-4 [5],"9.61 upbm affinity estimate (log intensity, higher = more binding, comparable within an allelic series)"
same,binding signal,NKX2-4 [13],"9.6 upbm affinity estimate (log intensity, higher = more binding, comparable within an allelic series)"
ACGCCTTG,binding signal,NKX2-4 [1],"9.82 upbm affinity estimate (log intensity, higher = more binding, comparable within an allelic series)"
same,binding signal,NKX2-4 [2],"9.81 upbm affinity estimate (log intensity, higher = more binding, comparable within an allelic series)"
same,binding signal,NKX2-4 [5],"9.74 upbm affinity estimate (log intensity, higher = more binding, comparable within an allelic series)"
same,binding signal,NKX2-4 [13],"9.73 upbm affinity estimate (log intensity, higher = more binding, comparable within an allelic series)"
AAAATGCG,binding signal,NKX2-4 [1],"9.82 upbm affinity estimate (log intensity, higher = more binding, comparable within an allelic series)"
same,binding signal,NKX2-4 [2],"9.83 upbm affinity estimate (log intensity, higher = more binding, comparable within an allelic series)"
same,binding signal,NKX2-4 [5],"9.74 upbm affinity estimate (log intensity, higher = more binding, comparable within an allelic series)"
same,binding signal,NKX2-4 [13],"9.92 upbm affinity estimate (log intensity, higher = more binding, comparable within an allelic series)"
CTAGGCCA,binding signal,NKX2-4 [1],"9.82 upbm affinity estimate (log intensity, higher = more binding, comparable within an allelic series)"
same,binding signal,NKX2-4 [2],"9.87 upbm affinity estimate (log intensity, higher = more binding, comparable within an allelic series)"
same,binding signal,NKX2-4 [5],"9.84 upbm affinity estimate (log intensity, higher = more binding, comparable within an allelic series)"
same,binding signal,NKX2-4 [13],"9.9 upbm affinity estimate (log intensity, higher = more binding, comparable within an allelic series)"
GTGGCCAC,binding signal,NKX2-4 [1],"10.2 upbm affinity estimate (log intensity, higher = more binding, comparable within an allelic series)"
same,binding signal,NKX2-4 [2],"10.2 upbm affinity estimate (log intensity, higher = more binding, comparable within an allelic series)"
same,binding signal,NKX2-4 [5],"10.2 upbm affinity estimate (log intensity, higher = more binding, comparable within an allelic series)"
same,binding signal,NKX2-4 [13],"10.3 upbm affinity estimate (log intensity, higher = more binding, comparable within an allelic series)"
TACTTCAA,binding signal,NKX2-4 [1],"12.5 upbm affinity estimate (log intensity, higher = more binding, comparable within an allelic series)"
same,binding signal,NKX2-4 [2],"12.9 upbm affinity estimate (log intensity, higher = more binding, comparable within an allelic series)"
same,binding signal,NKX2-4 [5],"12.4 upbm affinity estimate (log intensity, higher = more binding, comparable within an allelic series)"
same,binding signal,NKX2-4 [13],"13 upbm affinity estimate (log intensity, higher = more binding, comparable within an allelic series)"
